# Experimental data published in PubChem BioAssay AID1159580 (chemical genetic matrix, 2015).
# About 2,000 (36%) of roughly 5,500 compounds were called active. Roughly 18% stayed inconclusive and do not appear here. The list shows a part of the results. Values without a mark were called inactive. Cut-off read from the data, not from the text of the source: active = normalized growth mostly below about 0.91 (no sharp cut-off); inconclusive = no clear call, values can overlap the other calls; inactive = mostly above about 0.92.
# Test: chemical genetic growth profiling, strain panel (AID 1159580);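 note: tested at 20 µM; growth read once vehicle control cultures reached saturation at 30 °C; 1 = growth at the plate median or of vehicle wells; lower values mean less growth of the strain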
# Details: growth OD
structure (smiles),measurement,setting,value
CC[C@@]1(O)C[C@H](O[C@H]2C[C@H](N(C)C)[C@H](O)[C@H](C)O2)c2c(cc3c(c2O)C(=O)c2c(O)ccc(O)c2C3=O)[C@H]1C(=O)OC,normalized growth,"S. cerevisiae deletion strains, locus YJR066W, strain TOR1, stronger effect = lower value",0.957
same,normalized growth,"S. cerevisiae deletion strains, locus YJR075W, strain HOC1, stronger effect = lower value",0.0948 (active)
same,normalized growth,"S. cerevisiae deletion strains, locus YKL009W, strain mrt4, stronger effect = lower value",0.961
same,normalized growth,"S. cerevisiae deletion strains, locus YKL068W, stronger effect = lower value",0.982
same,normalized growth,"S. cerevisiae deletion strains, locus YKL085W, strain MDH1 (second series), stronger effect = lower value",1
same,normalized growth,"S. cerevisiae deletion strains, locus YKL085W, strain MDH1, stronger effect = lower value",1
same,normalized growth,"S. cerevisiae deletion strains, locus YKL160W, strain elf1, stronger effect = lower value",0.924
same,normalized growth,"S. cerevisiae deletion strains, locus YKR001C, strain vps1, stronger effect = lower value",0.0857 (active)
same,normalized growth,"S. cerevisiae deletion strains, locus YKR026C, strain gcn3, stronger effect = lower value",0.994
same,normalized growth,"S. cerevisiae deletion strains, locus YKR091W, strain srl3, stronger effect = lower value",0.958
same,normalized growth,"S. cerevisiae deletion strains, locus YLL001W, strain dnm1, stronger effect = lower value",0.884 (active)
same,normalized growth,"S. cerevisiae deletion strains, locus YLL026W, stronger effect = lower value",0.975
same,normalized growth,"S. cerevisiae deletion strains, locus YLL041C, strain sdh2, stronger effect = lower value",0.935
same,normalized growth,"S. cerevisiae deletion strains, locus YLR027C, strain aat2, stronger effect = lower value",0.975
same,normalized growth,"S. cerevisiae deletion strains, locus YLR039C, strain RIC1, stronger effect = lower value",0.113 (active)
same,normalized growth,"S. cerevisiae deletion strains, locus YLR058C, strain SHM2, stronger effect = lower value",0.0794 (active)
same,normalized growth,"S. cerevisiae deletion strains, locus YLR102C, strain apc9, stronger effect = lower value",0.467 (active)
same,normalized growth,"S. cerevisiae deletion strains, locus YLR113W, strain HOG1, stronger effect = lower value",0.95
same,normalized growth,"S. cerevisiae deletion strains, locus YLR221C, strain rsa3, stronger effect = lower value",0.877 (active)
same,normalized growth,"S. cerevisiae deletion strains, locus YLR258W, strain gsy2, stronger effect = lower value",0.905 (active)
same,normalized growth,"S. cerevisiae deletion strains, locus YLR262C, strain YPT6 (second series), stronger effect = lower value",0.701 (active)
same,normalized growth,"S. cerevisiae deletion strains, locus YLR262C, strain YPT6, stronger effect = lower value",0.13 (active)
same,normalized growth,"S. cerevisiae deletion strains, locus YLR268W, strain sec22, stronger effect = lower value",0.112 (active)
same,normalized growth,"S. cerevisiae deletion strains, locus YLR320W, strain mms22, stronger effect = lower value",0.844 (active)
same,normalized growth,"S. cerevisiae deletion strains, locus YLR330W, strain CHS5, stronger effect = lower value",0.0655 (active)
same,normalized growth,"S. cerevisiae deletion strains, locus YLR342W, strain FKS1 (second series), stronger effect = lower value",0.0959 (active)
same,normalized growth,"S. cerevisiae deletion strains, locus YLR342W, strain FKS1, stronger effect = lower value",0.865 (active)
same,normalized growth,"S. cerevisiae deletion strains, locus YLR357W, strain rsc2, stronger effect = lower value",0.907
same,normalized growth,"S. cerevisiae deletion strains, locus YLR370C, strain arc18, stronger effect = lower value",0.88 (active)
same,normalized growth,"S. cerevisiae deletion strains, locus YLR371W, strain rom2, stronger effect = lower value",0.15 (active)
same,normalized growth,"S. cerevisiae deletion strains, locus YLR384C, strain iki3, stronger effect = lower value",0.957
same,normalized growth,"S. cerevisiae deletion strains, locus YLR418C, strain cdc73, stronger effect = lower value",0.138 (active)
same,normalized growth,"S. cerevisiae deletion strains, locus YML016C, strain PPZ1, stronger effect = lower value",0.0829 (active)
same,normalized growth,"S. cerevisiae deletion strains, locus YML032C, strain rad52, stronger effect = lower value",0.121 (active)
same,normalized growth,"S. cerevisiae deletion strains, locus YML120C, strain ndi1, stronger effect = lower value",1.02
same,normalized growth,"S. cerevisiae deletion strains, locus YML124C, strain tub3, stronger effect = lower value",0.195 (active)
same,normalized growth,"S. cerevisiae deletion strains, locus YMR058W, strain fet3, stronger effect = lower value",0.416 (active)
same,normalized growth,"S. cerevisiae deletion strains, locus YMR078C, strain ctf18, stronger effect = lower value",0.147 (active)
same,normalized growth,"S. cerevisiae deletion strains, locus YMR125W, strain sto1, stronger effect = lower value",1.02
same,normalized growth,"S. cerevisiae deletion strains, locus YMR129W, stronger effect = lower value",0.997
same,normalized growth,"S. cerevisiae deletion strains, locus YMR205C, strain PFK2, stronger effect = lower value",0.871 (active)
same,normalized growth,"S. cerevisiae deletion strains, locus YMR223W, strain ubp8, stronger effect = lower value",0.157 (active)
same,normalized growth,"S. cerevisiae deletion strains, locus YMR231W, strain pep5, stronger effect = lower value",1
same,normalized growth,"S. cerevisiae deletion strains, locus YMR263W, strain SAP30, stronger effect = lower value",0.377 (active)
same,normalized growth,"S. cerevisiae deletion strains, locus YMR307W, strain GAS1, stronger effect = lower value",0.149 (active)
same,normalized growth,"S. cerevisiae deletion strains, locus YNL067W, strain RPL9B, stronger effect = lower value",0.0765 (active)
same,normalized growth,"S. cerevisiae deletion strains, locus YNL071W, strain lat1, stronger effect = lower value",0.951
same,normalized growth,"S. cerevisiae deletion strains, locus YNL153C, strain GIM3, stronger effect = lower value",0.0856 (active)
same,normalized growth,"S. cerevisiae deletion strains, locus YNL183C, strain NPR1, stronger effect = lower value",0.941
same,normalized growth,"S. cerevisiae deletion strains, locus YNL209W, strain ssb2, stronger effect = lower value",0.82 (active)
same,normalized growth,"S. cerevisiae deletion strains, locus YNL233W, strain BNI4, stronger effect = lower value",0.0884 (active)
same,normalized growth,"S. cerevisiae deletion strains, locus YNL248C, strain rpa49, stronger effect = lower value",0.974
same,normalized growth,"S. cerevisiae deletion strains, locus YNL250W, strain rad50, stronger effect = lower value",0.738 (active)
same,normalized growth,"S. cerevisiae deletion strains, locus YNL271C, strain bni1, stronger effect = lower value",0.96
same,normalized growth,"S. cerevisiae deletion strains, locus YNL298W, strain CLA4, stronger effect = lower value",0.98
same,normalized growth,"S. cerevisiae deletion strains, locus YNL307C, strain MCK1, stronger effect = lower value",0.0826 (active)
same,normalized growth,"S. cerevisiae deletion strains, locus YNL322C, strain KRE1 (second series), stronger effect = lower value",0.972
same,normalized growth,"S. cerevisiae deletion strains, locus YNR049C, strain mso1, stronger effect = lower value",0.926
same,normalized growth,"S. cerevisiae deletion strains, locus YNR052C, strain pop2, stronger effect = lower value",0.0986 (active)
same,normalized growth,"S. cerevisiae deletion strains, locus YOL012C, strain htz1",0.253
same,normalized growth,"S. cerevisiae deletion strains, locus YOL147C, strain pex11, stronger effect = lower value",0.13 (active)
same,normalized growth,"S. cerevisiae deletion strains, locus YOR001W, strain rrp6, stronger effect = lower value",1.01
same,normalized growth,"S. cerevisiae deletion strains, locus YOR061W, strain CKA2, stronger effect = lower value",0.0764 (active)
same,normalized growth,"S. cerevisiae deletion strains, locus YOR069W, strain VPS5, stronger effect = lower value",0.0745 (active)
same,normalized growth,"S. cerevisiae deletion strains, locus YOR070C, strain gyp1, stronger effect = lower value",0.989
same,normalized growth,"S. cerevisiae deletion strains, locus YOR080W, strain dia2, stronger effect = lower value",0.916
same,normalized growth,"S. cerevisiae deletion strains, locus YOR083W, strain WHI5, stronger effect = lower value",0.918
same,normalized growth,"S. cerevisiae deletion strains, locus YOR106W, strain vam3, stronger effect = lower value",0.703 (active)
same,normalized growth,"S. cerevisiae deletion strains, locus YOR136W, strain idh2, stronger effect = lower value",0.203 (active)
same,normalized growth,"S. cerevisiae deletion strains, locus YOR144C, strain elg1, stronger effect = lower value",0.298 (active)
same,normalized growth,"S. cerevisiae deletion strains, locus YOR184W, strain ser1, stronger effect = lower value",0.0852 (active)
same,normalized growth,"S. cerevisiae deletion strains, locus YOR231W, strain MKK1, stronger effect = lower value",0.975
same,normalized growth,"S. cerevisiae deletion strains, locus YOR265W, strain rbl2, stronger effect = lower value",0.899 (active)
same,normalized growth,"S. cerevisiae deletion strains, locus YOR270C, strain vph1, stronger effect = lower value",0.656 (active)
same,normalized growth,"S. cerevisiae deletion strains, locus YOR290C, strain snf2, stronger effect = lower value",0.711 (active)
same,normalized growth,"S. cerevisiae deletion strains, locus YOR316C, strain cot1, stronger effect = lower value",0.21 (active)
same,normalized growth,"S. cerevisiae deletion strains, locus YPL051W, strain arl3, stronger effect = lower value",0.756 (active)
same,normalized growth,"S. cerevisiae deletion strains, locus YPL078C, strain atp4, stronger effect = lower value",0.867 (active)
same,normalized growth,"S. cerevisiae deletion strains, locus YPL106C, strain sse1, stronger effect = lower value",0.909
same,normalized growth,"S. cerevisiae deletion strains, locus YPL240C, strain hsp82, stronger effect = lower value",0.933
same,normalized growth,"S. cerevisiae deletion strains, locus YPL241C, strain CIN2, stronger effect = lower value",0.0834 (active)
same,normalized growth,"S. cerevisiae deletion strains, locus YPL256C, strain CLN2, stronger effect = lower value",0.983
same,normalized growth,"S. cerevisiae deletion strains, locus YPR119W, strain clb2, stronger effect = lower value",0.2 (active)
same,normalized growth,"S. cerevisiae deletion strains, locus YPR141C, strain kar3, stronger effect = lower value",0.967
same,normalized growth,"S. cerevisiae deletion strains, locus YPR163C, strain tif3, stronger effect = lower value",0.115 (active)
same,normalized growth,"S. cerevisiae deletion strains, locus YPR167C, strain met16, stronger effect = lower value",0.125 (active)
same,normalized growth,"S. cerevisiae deletion strains, strain wtn01, stronger effect = lower value",0.0957 (active)
same,normalized growth,"S. cerevisiae strains, strain wild type, stronger effect = lower value",0.0706 (active)
